Bioassay records from PubChem BioAssay.
In the library only some 21% were active in any assay of this set; here they are far more common.
CYP2C19 inhib: inhibitors of human CYP2C19 | P33261 | CYP2C19 Supersomes, luciferin-H EGE luminescence, 30 min | inhibition, % at 5 µM | 21% of 96,000 active | AID 778;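 active means CYP2C19 inhibition above a set limit at 5 µM in the primary screen, cut at about 50% in these data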;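 further: plate controls were negative control wells for no effect and 2.5 mM tranylcypromine positive control for full effect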
Target sequence (P33261 whole entry, looked up): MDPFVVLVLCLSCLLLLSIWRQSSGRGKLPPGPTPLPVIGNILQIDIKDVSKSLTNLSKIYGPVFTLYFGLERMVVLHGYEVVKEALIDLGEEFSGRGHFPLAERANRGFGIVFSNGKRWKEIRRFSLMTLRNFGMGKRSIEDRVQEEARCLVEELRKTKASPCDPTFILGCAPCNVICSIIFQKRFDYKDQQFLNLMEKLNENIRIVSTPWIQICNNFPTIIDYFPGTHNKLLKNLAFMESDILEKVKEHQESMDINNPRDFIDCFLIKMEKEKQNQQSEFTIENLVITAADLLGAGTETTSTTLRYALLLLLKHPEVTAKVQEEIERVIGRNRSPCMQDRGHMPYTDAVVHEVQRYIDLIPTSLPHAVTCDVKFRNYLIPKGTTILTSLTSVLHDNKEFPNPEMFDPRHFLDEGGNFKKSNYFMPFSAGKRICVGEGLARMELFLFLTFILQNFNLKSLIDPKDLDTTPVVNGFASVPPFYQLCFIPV
MRP-1 activ: activators of MRP-1; H69AR cells + doxorubicin, viability rescue, CellTiter-Glo; AID 799; viability increase, % at 10 µM; 0.61% of 140,000 active;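 active means viability gain under doxorubicin at or above a set limit, the compound median plus 3 SD, cut at about 4.7% in these data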;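 further: MRP-1 overexpressing cells given doxorubicin 25 µM after compound pretreatment; 18-22 h compound pretreatment then 72 h with doxorubicin before readout; 0% = doxorubicin-only wells and 100% = vehicle-treated cells without doxorubicin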
CYP2C9 activ: CYP2C9 (human) activation | P11712 | recombinant CYP2C9, luciferin-H conversion, luminescence; hits give high values; factor 1 = untreated enzyme, 0 = blocked | activation factor at 5 µM | 1.4% of 96,000 active | AID 1024;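 active means activation factor of 2 or more for CYP2C9 at a 5 µM dose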;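 further: 0 = sulfaphenazole-blocked wells and 1 = vehicle-only wells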
CYP2C19 act: increases human CYP2C19 enzyme activity; recombinant CYP2C19, luciferin-H EGE luminescence; hits give high values; 0 = fully inhibited enzyme, 1 = untreated enzyme; activation factor at 5 µM; 96,000 tested, under 10 active; AID 1025;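 active means activation factor of at least 2 at 5 µM in the primary screen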;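 further: 0 = wells with 2.5 mM tranylcypromine and 1 = vehicle-only wells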
CYP2C9 inh: blocks human cytochrome P450 2C9; P11712; CYP2C9 Supersomes, luciferin-H conversion, luminescence; inhibition, % at 5 µM; 20% of 96,000 active;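 active means blocking of liver enzyme CYP2C9 beyond about 50% at 5 µM, limit read from the data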
MRP resist rev: MRP-mediated drug resistance reversal; H69AR cells + 2 uM doxorubicin, CellTiter-Glo, 72 h; differential viability (reversal), % at 10 µM; AID 602; 0.04% of 85,000 active;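 active means viability drop by adding the cancer drug above about 55%, with treated viability meeting a 40% cutoff, limit read from the data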;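 further: viability without doxorubicin minus viability with 2 µM doxorubicin for each compound; larger differential means the compound sensitizes cells more to doxorubicin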
The depositor's hits bear a star; / = not tested or not shown.

SMILES	CYP2C19 inhib	MRP-1 activ	CYP2C9 activ	CYP2C19 act	CYP2C9 inh	MRP resist rev
O=C(Nc1nnc(CCS(=O)(=O)c2ccc3ccccc3c2)s1)c1ccc([N+](=O)[O-])cc1	/	0.1	/	/	/	/
CCOc1cc(C2C(C(=O)c3ccc(C)o3)=C(O)C(=O)N2CCc2ccccc2)ccc1O (stereo not given)	23.7	-2.3	0.8	0.8	22.0	2.9
O=C1CS/C(=C\[N+](=O)[O-])N1c1ccccc1	6.3	-1.7	0.9	0.9	5.6	/
Cc1cc(C(=O)CSc2nnc(-c3ccc4c(c3)OCO4)o2)c(C)n1-c1ccc(F)cc1	/	0.4	/	/	/	/
CCc1ccc(NC(=O)CCNS(=O)(=O)c2cccc3nsnc23)cc1	51.4*	-0.8	0.6	0.5	41.8	9.2
COc1ccc(C2CC2/C(C)=N/OC(=O)c2cccs2)cc1 (stereo not given)	62.2*	-1.5	0.3	0.4	75.0*	-5.6
COC(=O)c1cccc(NC(=O)c2cccs2)c1C	52.3*	-0.7	0.9	0.5	8.2	-8.7
CN1CCN(/N=C/c2nc(-c3ccccc3)n3ccccc23)CC1	/	-2.0	/	/	/	/
Cc1ccccc1-c1nnn(CC(=O)NCc2ccc3c(c2)OCO3)n1	47.4	-0.6	0.2	0.5	81.9*	3.7
Cc1ccccc1NC(=O)Cc1nc(-c2ccc3ccccc3c2)cs1	/	-0.6	/	/	/	/
COC(=O)c1[nH]c2ccc(F)cc2c1NS(=O)(=O)c1ccc(OC)cc1	/	-4.3	/	/	/	/
COc1ccc(CCN2C(=O)C(O)=C(C(=O)c3ccco3)C2c2cccs2)cc1OC (stereo not given)	1.2	-1.6	0.5	1	53.2*	0.0
CCOc1ccc2nc(SCC(=O)c3ccc(C)s3)sc2c1	51.3*	0.6	0.9	0.5	11.9	6.8
C=CCn1c(-c2ccc([N+](=O)[O-])cc2)n[nH]c1=S	/	-1.8	/	/	/	/
COc1cccc(-n2c(SCC(=O)N3CCCC3)nc3c([nH]c4ccccc43)c2=O)c1	/	/	/	/	/	-6.9
C=CCSC1=NC(=O)/C(=C/c2cccs2)S1	/	8.8*	/	/	/	/
O=Cc1nc(-c2ccccc2Cl)n2ccccc12	34.9	0.1	2.2*	0.7	-120.5	/
CCOC(=O)c1cc(C)n(CCc2ccccc2)c1C	7.7	-0.4	0.7	0.9	34.3	-10.5
Cc1ccccc1NC(=S)N1CCCC1	/	-2.0	/	/	/	/
O=C(NCCCN1CCOCC1)c1ccc(Sc2cccc(Cl)c2)c([N+](=O)[O-])c1	/	-4.3	/	/	/	/
C/C(CCc1ccccc1)=N\NC(=O)CC(=O)NCCc1ccccc1	/	0.5	/	/	/	/
O=C(NCc1cccnc1)c1cccc(S(=O)(=O)N2CCOCC2)c1	61.1*	-0.8	0.8	0.4	23.6	13.4
CCOC(=O)C1=c2s/c(=C\c3cccnc3)c(=O)n2C(N)=C(C(=O)OC)C1c1cccnc1 (stereo not given)	89.7*	-2.0	0.1	0.1	87.6*	-0.5
COc1ccc(NS(=O)(=O)c2cccc(C(=O)N/N=C(\C)c3ccc(-n4ccnc4)cc3)c2)cc1	92.7*	0.0	0	0.1	99.2*	/
CC(C)(C)c1ccc(C2CC2C(=O)N/N=C\c2cc3ccccc3nc2Cl)cc1 (stereo not given)	24.1	1.3	0.4	0.8	61.8*	/
SMILES	CYP2C19 inhib	MRP-1 activ	CYP2C9 activ	CYP2C19 act	CYP2C9 inh	MRP resist rev
COc1ccc(-c2noc(CN3CCOCC3)n2)cc1OC	-1.2	-3.0	1	1	-4.8	9.9
Cc1ccc(S(=O)(=O)NCCC(C)C)cc1[N+](=O)[O-]	/	-1.4	/	/	/	/
COc1cccc(/C(O)=C2/C(=O)C(=O)N(c3cc(C)on3)C2c2cccs2)c1 (stereo not given)	-2.5	-2.6	0.9	1	13.6	3.2
Cc1nc(N2CCN(Cc3nc4ccccc4[nH]3)CC2)c2oc3ccccc3c2n1	83.7*	-2.8	0.1	0.2	92.4*	12.9
COc1ccc2nc(NC(=O)c3cccnc3SC)sc2c1	/	-0.7	/	/	/	/
CCC(C)(C)n1nnnc1C(c1cccnc1)N1CCCc2ccccc21 (stereo not given)	32.7	-1.4	0.7	0.7	34.7	0.2
CC(C)NC(=O)CC(=O)N/N=C/c1ccc(F)cc1	1.2	-2.3	0.8	1	21.6	/
CCCn1nc2cc(C(=O)NC3CCCc4ccccc43)ccc2c1OCC (stereo not given)	3.7	0.5	1.1	1	-11.3	/
Cn1nnnc1SCc1c(F)cccc1F	25.6	0.1	1	0.7	1.4	-12.7
O=C(c1ccc2nc(N3CCCCC3)sc2c1)N1CCN(Cc2ccc3c(c2)OCO3)CC1	88.7*	-3.0	0.2	0.1	83.3*	/
CCOc1cc(/C=C2/C(=N)N3C=CSC3=NC2=O)ccc1OCCCOc1ccccc1C	35.9	-2.8	0.3	0.6	73.7*	-2.6
CCCOC(=O)C(C)n1cnc2sc(C)c(C)c2c1=O (stereo not given)	69.7*	-2.4	0.4	0.3	55.7*	/
Cn1c(=O)n(C)c2cc([N+](=O)[O-])c(N3CCN(S(=O)(=O)c4ccc5ccccc5c4)CC3)cc21	73.4*	-0.5	0.6	0.3	39.6	/
CCNC(=S)NNC(=O)c1cc(C2CC2)nc2ccccc12	-11.0	-2.7	0.5	1.1	50.9*	/
CCCN(CCC)S(=O)(=O)c1ccc(C(=O)N2CCOCC2)cc1	5.0	-1.2	1	0.9	3.8	-4.1
O=C(Nc1ncc(Cc2ccccc2)s1)C1COc2ccccc2O1 (stereo not given)	5.3	-0.6	1	0.9	0.8	1.0
CCc1ccc(OCC(=O)NC(NC(=S)Nc2ccc(C)cc2C)C(Cl)(Cl)Cl)cc1 (stereo not given)	54.1*	-2.4	0.4	0.5	56.9*	/
CC(=O)N1C(=O)C2(C(C#N)=C(N)Oc3c2c(C)nn3-c2ccccc2)c2ccccc21 (stereo not given)	39.2	-0.9	0.2	0.6	81.4*	-2.3
COc1ccc2c(c1)c(CC(=O)Nc1ccc(C)cc1)c(C)n2C(=O)c1ccc(Cl)cc1	68.8*	-3.5	0.1	0.3	88.6*	/
CN(C)Cc1c(O)ccc2oc(Cc3ccccc3)cc12	72.4*	-2.5	0.8	0.3	22.9	-2.8
CC1(C)CC(=O)C2=C(C1)OC(N)=C(C#N)C2Cc1ccccc1 (stereo not given)	97.9*	-4.0	0.2	0	78.9*	35.1
O=S(=O)(NCCc1csc(-c2ccccc2)n1)c1ccc2c(c1)OCCO2	89.2*	-3.6	0.9	0.1	14.4	-0.3
CCOC(=O)c1c(-c2ccsc2)csc1N	62.6*	-0.6	0.8	0.4	24.1	8.6
O=C(Cn1c(=O)oc2cc(S(=O)(=O)N3CCc4ccccc43)ccc21)NC1CCCC1	21.1	-2.3	0.4	0.8	64.0*	9.3
Cc1noc(C)c1COc1cccc(C(=O)OCC(=O)NC(=O)c2ccc(OC(F)F)cc2)c1	/	-1.1	/	/	/	/
O=C(CO/N=C/c1ccc2c(c1)OCO2)Nc1cccc(Br)c1	/	3.1	/	/	/	/
